According to PubChem BioAssay (NCI):
Compounds without any hit were thinned out: in the full panel of roughly 83,000, 20% have a hit.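 Assay: single dose, 48 h. Readout: percent growth (0 = no net growth; negative = cell death). Active: <10.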 Activity calls are given as the source filed them.

Key:
Experiment in all cases: NCI-60 one-dose screen, 48 h (100 = growth as untreated, 0 = no growth, -100 = all killed)
Conditions in all cases: 10 µM unless noted
[1] = test system: SR leukemia
[2] = test system: RPMI-8226 leukemia
[3] = test system: OVCAR-8 ovarian
[4] = test system: OVCAR-5 ovarian
[5] = test system: OVCAR-4 ovarian
[6] = test system: SK-OV-3 ovarian
[7] = test system: IGROV1 ovarian
[8] = test system: OVCAR-3 ovarian
[9] = test system: HS 578T breast
[10] = test system: NCI/ADR-RES ovarian
[11] = test system: T-47D breast
[12] = test system: BT-549 breast
[13] = test system: MDA-MB-435 melanoma
[14] = test system: SW-620 colon
[15] = test system: MCF7 breast
[16] = test system: HCT-116 colon
[17] = test system: HCC-2998 colon
[18] = test system: KM12 colon

Measured: growth

Cc1cccc(Oc2ccc(Nc3ncnc4ccc(NC(=O)CN5CCN(C)CC5)cc34)cc2Cl)c1
inactive: [3] 13.2% | [4] 68.2% | [8] 10.1% | [10] 46.9% | [12] 70.3% | [16] 12.3% | [17] 19.3% | [18] 30.7%
active: [1] 4.43% | [2] -27.9% | [5] -13.5% | [6] 6.73% | [7] -21.9% | [9] -2.13% | [11] 7.58% | [13] -67.8% | [14] 3.68% | [15] 7.21%

Cc1ccc(/C=C(\C#N)n2nnc3cc(F)c(F)cc32)cc1
active: [1] 7.33% | [2] 4.53% | [3] 6.79% | [4] -4.62% | [7] 2.76% | [8] 7.86% | [11] -10.3% | [12] -18.4% | [13] -35.4% | [14] 9.9% | [16] -76.6% | [17] -10.6% | [18] 8%
inactive: [5] 46% | [6] 53.6% | [9] 36.1% | [10] 12.9% | [15] 12.6%

O=C(O)c1cn(C2CC2)c2cc(N3CCN(C(=O)Nc4nc(-c5ccc(Br)cc5)cs4)CC3)c(F)cc2c1=O
inactive: [1] 21.5% | [3] 10% | [4] 32.5% | [5] 26.6% | [7] 28.8% | [10] 69.4% | [11] 27.3% | [14] 21.6% | [16] 18.5% | [17] 35.4% | [18] 11.1%
active: [2] -9.26% | [6] 0.843% | [8] 8.58% | [9] 3.4% | [12] 1.15% | [13] 9.05% | [15] 5.12%

CNC(C)[C@H]1CCC2C3CC=C4C(=O)[C@@H](NC(=O)C=C(C)C)CC[C@]4(C)C3CC[C@@]21C (stereo partly drawn)
active: [1] -49.7% | [2] -43.7% | [5] -13.3% | [7] 9.81% | [8] -14% | [11] -21% | [13] -40.6% | [14] -52% | [15] -41.8% | [16] -30% | [17] -6.4%
inactive: [3] 42.5% | [4] 66.3% | [6] 46.4% | [9] 10.2% | [10] 39.1% | [12] 35.9% | [18] 10.1%

CCn1c(-c2cc3c([nH]c4ccccc43)c(-c3cccc(O)c3)n2)n[nH]c1=S
inactive: [2] 19.3% | [3] 40.8% | [4] 98.1% | [5] 54.8% | [6] 55.8% | [7] 53.7% | [8] 28.9% | [9] 28.1% | [10] 64.8% | [11] 11.7% | [12] 26.7% | [14] 62.8% | [15] 32.6% | [16] 48.2% | [17] 68.3% | [18] 28.4%
active: [1] -3.76% | [13] -24.2%

COc1ccc2c(c1)c(-c1nc(-c3c[nH]c4ncccc34)cs1)cn2CCCN1CCOCC1
active: [1] 6.64% | [2] 0.661% | [9] 2.12%
inactive: [3] 25.3% | [4] 68.1% | [5] 41.5% | [6] 51.8% | [7] 22.9% | [8] 44% | [10] 43.4% | [11] 31.7% | [12] 52.2% | [13] 47% | [14] 21.2% | [15] 13.3% | [16] 25.3% | [17] 65.5% | [18] 17%

O=C(CCCCCCN1CC(=O)N2[C@H](c3ccc(Br)cc3)c3[nH]c4ccccc4c3C[C@@H]2C1=O)NO
inactive: [1] 24% | [2] 18% | [3] 41.2% | [4] 40.5% | [5] 67.5% | [6] 49.5% | [7] 23.9% | [8] 41.5% | [9] 53% | [10] 89.6% | [12] 55.1% | [13] 26.2% | [14] 20.4% | [15] 28.4% | [16] 14.8% | [17] 67.5% | [18] 60.9%
active: [11] 9.61%

O=C(Nc1ccccc1O)c1ccc(CNC(=O)c2ccsc2Nc2ccnc(C(F)(F)F)c2)cc1
active: [2] -1.09% | [9] 4.47% | [10] 8.13%
inactive: [1] 22% | [3] 18.4% | [4] 44.3% | [5] 47.3% | [6] 49.1% | [7] 31.9% | [8] 21.6% | [11] 25% | [12] 51.7% | [13] 14.9% | [14] 19.1% | [15] 24.5% | [16] 15.9% | [17] 44.5% | [18] 30%

COC(=O)N1CC(Oc2ccccn2)C2CC1c1ccccc1O2 (stereo not drawn)
inactive: [1] 94.8% | [2] 85.6% | [3] 98.7% | [4] 107% | [5] 103% | [6] 103% | [7] 120% | [8] 110% | [9] 86% | [10] 98.5% | [11] 99.9% | [12] 99.5% | [13] 105% | [14] 102% | [15] 102% | [16] 97.2% | [17] 104% | [18] 107%

C/C=C(\C)C(=O)N[C@H]1C(O)C[C@]2(C)C3CC[C@@]4(C)C(CC[C@@H]4C(C)N(C)C)C3CCC2C1O (stereo partly drawn)
inactive: [3] 84.2% | [4] 95% | [5] 24.2% | [6] 87.7% | [7] 66% | [8] 33.5% | [9] 71.5% | [10] 81.3% | [11] 37.6% | [12] 88.9% | [14] 12.9% | [15] 28.6% | [17] 59.7% | [18] 28.7%
active: [1] -30.4% | [2] -12.3% | [13] -22.2% | [16] 3.85%

N#Cc1cccc(C2C3=C(COC3=O)N(CCO)c3cc4c(cc32)CCC4)c1 (stereo not drawn)
active: [3] 5.25% | [8] -10.5% | [10] 2.04% | [13] -32.7% | [16] 8.71%
inactive: [1] 14.8% | [2] 19.3% | [4] 43.5% | [5] 56.4% | [6] 32.1% | [7] 22.5% | [9] 28.2% | [11] 68.9% | [12] 33.5% | [14] 21.2% | [15] 23.2% | [17] 12.7% | [18] 11%

N#Cc1cccc(C2C3=C(COC3=O)N(CCO)c3cc4c(cc32)OCO4)c1 (stereo not drawn)
active: [8] 3.12% | [13] 0.432%
inactive: [1] 15.3% | [2] 19.2% | [3] 35.6% | [4] 69.5% | [5] 70.9% | [6] 23% | [7] 42.1% | [9] 20.2% | [10] 57.3% | [11] 20.8% | [12] 38.7% | [14] 16.3% | [15] 22.4% | [16] 17% | [17] 83.5% | [18] 27.9%

CC(C)N1C(=O)/C(=c2\sc3n(c2=O)C2C(NN=3)N(C)C(=O)N2C)c2ccccc21 (stereo not drawn)
inactive: [1] 23.3% | [2] 94.5% | [3] 79.6% | [4] 84.6% | [5] 85% | [6] 76.3% | [7] 53.2% | [8] 20.7% | [9] 41.7% | [10] 51.5% | [11] 64.8% | [12] 72.1% | [14] 29.6% | [15] 21.4% | [16] 51.4% | [17] 78.8% | [18] 44.2%
active: [13] -21.2%

CN(C)c1ccc(/C=C(\C#N)c2cc3ccccc3[nH]2)cc1
active: [2] 6.48% | [8] 8.37% | [9] 1.2% | [13] -25.4%
inactive: [1] 20% | [3] 26% | [4] 44.9% | [5] 55.7% | [6] 26.5% | [7] 50% | [10] 10.8% | [11] 36.1% | [12] 42.4% | [14] 13.2% | [15] 19.9% | [16] 11.5% | [17] 45.5% | [18] 24.9%

NC(=O)c1cnc(Nc2cccc(N)c2)nc1NCCCNC(=O)C1CCC1
inactive: [1] 77.1% | [2] 97.3% | [3] 71.1% | [4] 119% | [5] 88.5% | [6] 27.1% | [7] 65.8% | [8] 82.6% | [9] 72.8% | [10] 108% | [11] 106% | [12] 26.7% | [13] 82.6% | [14] 86.8% | [15] 74.7% | [16] 65.5% | [17] 103% | [18] 74.8%

Cc1ccc(/C=C/C(=O)c2cccc(OCCCOc3cccc(C(=O)/C=C/c4ccc(C)cc4)c3)c2)cc1
active: [2] -0.643% | [15] 2.54%
inactive: [1] 25.9% | [3] 87.5% | [4] 124% | [5] 65.3% | [6] 99.2% | [7] 77.2% | [8] 82.4% | [9] 86.1% | [10] 91.4% | [11] 58.4% | [12] 79.7% | [13] 89.3% | [14] 68.1% | [16] 18.3% | [17] 66.3% | [18] 78.8%
